# Shiga toxin inh – A qHTS for Small Molecule Inhibitors of Shiga Toxin; inhibition, % at 38.7 µM; 9.2% of 290,000 active; AID 2315, 2010; Vero cells, Shiga toxin protein synthesis inhibition reporter; in the data active = inhibition mostly above about 28%, no sharp cut-off; inactive = mostly below about 43%; also: 0% is about no effect
# Giardia FBPA inh – qHTS Assay for Inhibitors of Fructose-1,6-bisphosphate Aldolase from Giardia Lamblia | purified Giardia FBPA | 0.71% of 290,000 active | A8B2U2 | AID 2451, 2010 | Potency, µM (series often up to 59.6 µM), inactives show top-dose activity, negative = inhibition, most hits filed as inhibitors; also: potency is read from the fitted curve at half-maximal effect; % is scaled to controls: 0 for no effect and ±100 for the full control effect; nearly all actives have a fitted effect of over 55% in size
# Target sequence (A8B2U2 whole entry, looked up): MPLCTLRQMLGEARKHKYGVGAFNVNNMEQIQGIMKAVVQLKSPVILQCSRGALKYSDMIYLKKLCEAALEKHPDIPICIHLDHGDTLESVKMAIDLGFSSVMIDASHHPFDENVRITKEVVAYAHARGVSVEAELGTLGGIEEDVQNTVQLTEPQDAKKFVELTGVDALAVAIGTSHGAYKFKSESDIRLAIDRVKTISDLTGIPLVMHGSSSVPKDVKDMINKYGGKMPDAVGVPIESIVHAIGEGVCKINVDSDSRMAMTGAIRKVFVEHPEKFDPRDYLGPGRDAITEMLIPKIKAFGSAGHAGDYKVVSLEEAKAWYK
#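 Giardia FBPA (40 nM reagent) was preincubated 10 min at RT with compound (up to 57.5 uM final), then substrate plus GAPDH/TPI/NAD/arsenate coupling system with diaphorase/resazurin was added; resorufin fluorescence (525/598 nm) was read after 20 min.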
# CHX counter – Cycloheximide Counterscreen for Small Molecule Inhibitors of Shiga Toxin | cell reporter, cycloheximide protein synthesis inhibition counterscreen | max response, % | 12% of 300,000 active; in the data active = max response mostly above about 13%, no sharp cut-off; inactive = mostly below about 14%; also: read at 38.3 µM for the half of the compounds with a filed dose; 0% is about no effect
# NS1 function inh – qHTS Assay for Inhibitors of Influenza NS1 Protein Function; Potency, µM (titrated, usually from 46.1 µM), for inactives: top-dose activity, positive = more growth; 0.4% of 270,000 active; AID 2326, 2010; calls by dose curve; also: potency is read from the fitted curve at half-maximal effect; actives are rising curves; nearly all actives have a fitted effect of over 50% in size
#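 Growth recovery, yeast-based: influenza A NS1 expressed in S. cerevisiae causes slow growth, and suppressors are detected by OD600. The parent strain without NS1 is used as positive control.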
# LmPK inhibitor – qHTS Assay for Inhibitors of Leishmania Mexicana Pyruvate Kinase (LmPK); Q27686; purified LmPK, Kinase-Glo ATP luminescence, 1 h; Potency, µM (series often up to 57.5 µM), without a hit: at the highest dose activity change, negative = inhibition, actives largely listed as inhibitors; 0.37% of 290,000 active; AID 1721, 2009; also: potency is read from the fitted curve at half-maximal effect; % is scaled to controls: 0 for no effect and ±100 for the full control effect
#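 Screened at intermediate enzyme activity to detect both inhibitors and activators: LmPK at 0.1 nM, with a 0.5 nM enzyme column as activation reference. PEP 0.5 mM, ADP 0.1 mM; ATP detected by luminescence after 1 h.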
# * = called active by the depositor; i = inactive; ? = inconclusive; nt = no result given; + = active, no number; [ ] = remark or other dose. Compounds with a hit are over-represented: about 14% of the library has one in this group of screens. Unless noted, calls follow the shape of the dose curve; as a rule, active = well fitted curve in the direction sought with a large enough effect; inconclusive = small, poorly fitted or top-dose-only effect, or another doubt; inactive = no such curve, though single readings can be large; an effect the other way counts as inactive or inconclusive.
SMILES,Shiga toxin inh,Giardia FBPA inh,CHX counter,NS1 function inh,LmPK inhibitor
CC1=NN(c2ccccc2)C(=O)C1N=Nc1ccc(S(N)(=O)=O)cc1 (stereo not given),-3,?,1,4%,10%
CCOc1ccccc1-n1c(SCC(=O)N2CCOCC2)nc2ccccc2c1=O,18,1%,1,9%,0%
COc1ccc2ccc(OC)c(/C=N/n3cnnc3)c2c1,nt,-12%,-2,-33%,2%
C[C@@H](N)C(=O)NC[C@H]1CC[C@H](C(=O)N[C@@H](Cc2ccccc2)C(=O)O)CC1,-10,-30%,-1,-6%,-2%
NC(=O)c1ccccc1OCC(=O)N1CCCc2ccccc21,74*,25%,26*,8%,-7%
CC(C)c1ccc(C(=O)N2CCCN(C(=O)c3ccc(C(C)C)cc3)CC2)cc1,-3,4%,-3,18%,0%
O=C1c2ccccc2NC(c2cccc([N+](=O)[O-])c2)N1CCc1ccccc1 (stereo not given),74*,-3%,44*,15%,1%
CN1CCN(NC(=S)Nc2ccc(Oc3ccccc3)cc2)CC1,-3,1%,-2,-3%,-2%
COc1cc2oc(=O)cc(-c3ccc(-c4sccc4C=O)cc3)c2c(OC)c1OC,i,1%,10,nt,nt
O=[N+]([O-])c1ccc(Sc2n[nH]c(-c3ccccc3)n2)nc1,44,-12%,41*,-62%,1%
COc1ccc(COC(=O)N/N=C2/C[C@@H](O)[C@@H](O)[C@@H]3[C@@H]4C(=O)N(Cc5ccc6c(c5)OCO6)C(=O)[C@H]4CC[C@@H]23)cc1,nt,5%[12.9 µM],nt,nt,nt
Cc1cc(CNC(=O)[C@H](C)[C@H]2C[C@]2(C)[C@H](NC(=O)OCc2ccccc2)c2ccccc2)nn1C,nt,7%,nt,nt,nt
Cc1cc(C(=O)Nc2nc3c(s2)CCCC3)no1,22,-4%,17*,-12%,0%
Cc1cc(=O)oc2cc(OCC3CC(c4ccccc4)=NO3)ccc12 (stereo not given),53*,-1%,21*,-9%,1%
O=C(NNC(=S)NC1CCCCC1)c1ccccc1Br,2,nt,9,11%,6%
COc1ccc(NC(=O)CSc2nc3ccccc3nc2N2CCCCC2)cc1,1,15%,-2,8%,-5%
O=C(N/N=C/c1cn(-c2ccccc2)nc1-c1cccnc1)c1ccccc1,5,3%,-1,nt,-1%
COc1cc(/C=N/NC(=O)c2ccc3c(c2)OCCO3)cc(Br)c1O,41*,2%,32*,1%,6%
COc1ccc(CN2CCN(C(=O)Cn3nc(C)n4cccc4c3=O)CC2)c(OC)c1OC,-4,nt,-10,6%,-9%
CCCn1c(-c2cccs2)nc2nc3ccccc3nc21,27,-9%,11,-55%,-1%
CCOC(=O)C1CCN(CC(=O)Nc2cc(S(=O)(=O)N3CCOCC3)ccc2C)CC1,7,?,6,nt,-23%
CN(c1ccc(C(=O)Nc2ccc3c(c2)OCO3)cc1)S(C)(=O)=O,62*,-15%,33*,4%,?
Nc1ccccc1C(=O)/C=C/c1ccc2c(c1)OCO2,116*,0%,69*,-6%,14µM*
CCCc1cc(=O)n(-c2nc3ccccc3s2)[nH]1,4,-3%,11,2%,0%
O=C(Nc1ccc(Br)cc1)c1cnccn1,117,3%,32*,-17%,-8%
SMILES,Shiga toxin inh,Giardia FBPA inh,CHX counter,NS1 function inh,LmPK inhibitor
CCOc1cc(CNc2ccc(N3CCCCC3)cc2)cc(Br)c1OCC(=O)NC(C)(C)C,22,-7%,14*,-27%,4%
Clc1ccc(OCCn2cnc3ccccc32)cc1,23,-2%,14,-72%,0%
CCN(CC)S(=O)(=O)c1ccc(-c2cn3cc(Cl)ccc3n2)cc1,20,-4%,19,-7%,-5%
COc1ccc(Nc2ncnc3sccc23)c(OC)c1,18,1%,9,-18%,-5%
CC(=O)Nc1ccc(S(=O)(=O)Nc2nc3c(s2)CCCC3)cc1,58*,17%,18*,4%,1%
O=C(C1CCCN(c2nnc(-n3cccc3)s2)C1)N1CCC2(CC1)OCCO2 (stereo not given),8,-1%,8,3%,5%
Fc1ccc(CSc2ccc(-c3ccc4c(c3)OCO4)nn2)cc1,6,-2%,11*,-2%,0%
COc1ccc(C(=O)NCCn2cc(SCC(=O)N3CCOCC3)c3ccccc32)cc1,-4,0%,1,5%,-5%
O=C(/C=C/c1ccco1)N(Cc1ccccc1F)C1CCS(=O)(=O)C1 (stereo not given),-9,9%,-2,6%,0%
COc1cc(NC(=O)CCN2CC(C)OC(C)C2)cc(OC)c1 (stereo not given),9,6%,-3,-5%,-2%
COc1c2ccoc2nc2c(OC)cccc12,44*,0%,16,-37%,4%
CCc1ccc(C(=O)N/N=C/c2ccc(Cl)cc2Cl)nc1,24,0%,18*,5%,2%
Cc1cc(C(=O)COC(=O)c2ccc3c(c2)OCO3)c(C)n1CC1CCCO1 (stereo not given),147*,-4%,40*,-1%,-28%
CC1CCC(C(C)C)[C@H](O)C1 (stereo not given in full),nt,7%,nt,nt,nt
COc1ccc(/C=N/Nc2nonc2N)cc1,67,1%,23*,-100%,-5%
Cc1ccc(-n2nc3c(c2NC(=O)CC(C)C)CS(=O)C3)cc1 (stereo not given),-1,1%,-5,3%,-1%
CCOC(=O)C1(Cc2ccccc2)CCCN(C(=O)c2cnn(CC)c2)C1 (stereo not given),73*,6%,29*,-3%,1%
COCCN(CCOC)c1nc(C)nc2c1nc(-c1ccccc1)n2CC1CCN(C)CC1,nt,2%,nt,nt,nt
O=C(c1cccc(F)c1)N1CCC2(CC1)CCN(C(c1ccccc1)c1ccccc1)CC2,nt,-8%,nt,nt,nt
COc1ccc(Cl)cc1NC(=O)c1c(NCc2sccc2C)sc2c1CCCC2,9,nt,12,nt,nt
O=C(O)c1ccccc1-c1ccccc1C(=O)Nc1ccc(OC(F)(F)F)cc1,-9,11%,-1,?,-2%
O=C(CC1SCCNC1=O)Nc1cccc(Cl)c1 (stereo not given),39*,-3%,17*,4%,-2%
O=c1c2cc(Br)ccc2nc2n1CCCCC2,55,nt,29*,-17%,-2%
O=C(O)C1CC(c2ccccc2)=Nc2ccccc2S1 (stereo not given),72*,-18%,58*,7%,-1%
O=C(NC1CCCCCC1)c1c2c(nc3ccccc13)CCN(Cc1ccccc1)C2,2,-2%,-3,16%,0%
Cn1cc(C(c2ccccc2OCC(=O)O)c2cn(C)c3ccccc23)c2ccccc21,-10,?,-1,?,-5%
O=Cc1cc(-c2ccccc2)[nH]c1-c1ccccc1,nt,6%,24*,-6%,2%
O=C(N/N=C/c1cccs1)C(=O)Nc1cccc(Cl)c1,55*,1%,20*,nt,5%
CCC(C)Nc1nc(-c2ccc3c(c2)NC(=O)CO3)cs1 (stereo not given),50*,?,28,14%,2%
